Test results taken from the supplement of paper PMC10849652.
The full data set covers some 8,800 targets. This sample favours those with a hit. About 0.5% of all pairs of compound and target were hits.

Key:
Assay in all cases: log2 fold change, soluble protein after heating vs DMSO (PISA); higher = thermal stabilisation; K562 lysate, 10 uM; active = over 0.2 and 3.5 SD of the protein, either way, in both replicates (recomputed)
erlotinib = compound: C#Cc1cccc(Nc2ncnc3cc(OCCOC)c(OCCOC)cc23)c1 [erlotinib]
How it was run: (§1)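 Thermal stability, expressed as log-two fold change relative to solvent controls, is given from duplicates. Crude K562 extract in PBS pH 7.4 with 1 mM MgCl2, at 1 mg/mL protein, was treated with 10 μM compound for 30 min and heated in aliquots for 3 min across 48°C-58°C. After pooling, adjustment to 0.5% NP-40 at 4°C and centrifugation at 21,000xg for 90 min, supernatant protein was measured by TMTpro 16plex LC-MS/MS with channel sums equalised.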

[1] = compound: C/C(=N\NC(=O)C1=CC(=CC=C1)S(=O)(=O)N2CCOCC2)/C3=C(C=CC(=C3)Cl)O
How it was run: as §1

[2] = compound: C1=CC(=CC=C1C2=NC3=C(N2)C=C(C=C3)C(=O)N)OC4=CC=C(C=C4)Cl
How it was run: as §1

[3] = compound: C1=CC2=C(C=CC(=C2)/C=C\3/C(=O)NC(=NCC4=CC=CS4)S3)N=C1
How it was run: as §1

[4] = compound: C1=CC2=NC=CN=C2C=C1/C=C/3\C(=O)NC(=O)S3
How it was run: as §1

[5] = compound: C1=CC=C(C=C1)C2=NC(=C(N2)C3=CC=NC=C3)C4=CC(=C(C=C4)Cl)O
How it was run: as §1

[6] = compound: C1=CC=C2C(=C1)C3=NNC4=CC=CC(=C43)C2=O
How it was run: as §1

[7] = compound: C1CCN(C1)C(=O)NC2=CC=CC(=C2)NC3=NC=C(C(=N3)NCCC4=CN=CN4)Br
How it was run: as §1

[8] = compound: C1CN(CCC1(CC2=CC=C(C=C2)Cl)N)C3=NC=NC4=C3C=CN4
How it was run: as §1

IRAK-1-4 Inhibitor I = compound: C1COCCN1CCN2C3=CC=CC=C3N=C2NC(=O)C4=CC(=CC=C4)[N+](=O)[O-] [IRAK-1-4 Inhibitor I]
How it was run: as §1

ibrutinib = compound: C=CC(=O)N1CCC[C@@H](n2nc(-c3ccc(Oc4ccccc4)cc3)c3c(N)ncnc32)C1 [ibrutinib]
How it was run: as §1

[9] = compound: CC(=O)c1cnc2ccc(-c3cc(Cl)c(O)c(Cl)c3)nc2c1N[C@H]1CC[C@H](CN(C)C)CC1
How it was run: as §1

ralimetinib = compound: CC(C)(C)Cn1c(N)nc2ccc(-c3[nH]c(C(C)(C)C)nc3-c3ccc(F)cc3)nc21 [ralimetinib]
How it was run: as §1

[10] = compound: CC(C)(O)CC(=O)NCCn1ccc2ncnc(Nc3ccc(Oc4cccc(C(F)(F)F)c4)c(Cl)c3)c21
How it was run: as §1

[11] = compound: CC(C)C1=C2N=C(C=C(N2N=C1)NCC3=CC=CC=C3)NCCCCCCN
How it was run: as §1

[12] = compound: CC1=C(C(CC(=O)N1)C2=CC=C(C=C2)C(F)(F)F)C(=O)NC3=C(C=C4C(=C3)C=NN4)F
How it was run: as §1

[13] = compound: CC1=C(C2=C(C=C1)C(=O)C3=CC=CC=C3N2CCCN)C
How it was run: as §1

[14] = compound: CC1=C(C=C(C=C1)NC(=O)C2=CC(=CC=C2)C(C)(C)C#N)NC3=CC4=C(C=C3)N=CN(C4=O)C
How it was run: as §1

[15] = compound: CC1=C(C=C(C=C1)NC(=O)C2=CC(=CC=C2)N(C)C)NC(=O)C3=CC=C(C=C3)O
How it was run: as §1

[16] = compound: CC1=CC=C(C=C1)SC2=C3C=C(SC3=CN=C2)C(=O)N
How it was run: as §1

Measured: log2 fold change

RANBP2 (UniProt P49792)
UniProt P49792, sequence (P49792 whole entry, looked up): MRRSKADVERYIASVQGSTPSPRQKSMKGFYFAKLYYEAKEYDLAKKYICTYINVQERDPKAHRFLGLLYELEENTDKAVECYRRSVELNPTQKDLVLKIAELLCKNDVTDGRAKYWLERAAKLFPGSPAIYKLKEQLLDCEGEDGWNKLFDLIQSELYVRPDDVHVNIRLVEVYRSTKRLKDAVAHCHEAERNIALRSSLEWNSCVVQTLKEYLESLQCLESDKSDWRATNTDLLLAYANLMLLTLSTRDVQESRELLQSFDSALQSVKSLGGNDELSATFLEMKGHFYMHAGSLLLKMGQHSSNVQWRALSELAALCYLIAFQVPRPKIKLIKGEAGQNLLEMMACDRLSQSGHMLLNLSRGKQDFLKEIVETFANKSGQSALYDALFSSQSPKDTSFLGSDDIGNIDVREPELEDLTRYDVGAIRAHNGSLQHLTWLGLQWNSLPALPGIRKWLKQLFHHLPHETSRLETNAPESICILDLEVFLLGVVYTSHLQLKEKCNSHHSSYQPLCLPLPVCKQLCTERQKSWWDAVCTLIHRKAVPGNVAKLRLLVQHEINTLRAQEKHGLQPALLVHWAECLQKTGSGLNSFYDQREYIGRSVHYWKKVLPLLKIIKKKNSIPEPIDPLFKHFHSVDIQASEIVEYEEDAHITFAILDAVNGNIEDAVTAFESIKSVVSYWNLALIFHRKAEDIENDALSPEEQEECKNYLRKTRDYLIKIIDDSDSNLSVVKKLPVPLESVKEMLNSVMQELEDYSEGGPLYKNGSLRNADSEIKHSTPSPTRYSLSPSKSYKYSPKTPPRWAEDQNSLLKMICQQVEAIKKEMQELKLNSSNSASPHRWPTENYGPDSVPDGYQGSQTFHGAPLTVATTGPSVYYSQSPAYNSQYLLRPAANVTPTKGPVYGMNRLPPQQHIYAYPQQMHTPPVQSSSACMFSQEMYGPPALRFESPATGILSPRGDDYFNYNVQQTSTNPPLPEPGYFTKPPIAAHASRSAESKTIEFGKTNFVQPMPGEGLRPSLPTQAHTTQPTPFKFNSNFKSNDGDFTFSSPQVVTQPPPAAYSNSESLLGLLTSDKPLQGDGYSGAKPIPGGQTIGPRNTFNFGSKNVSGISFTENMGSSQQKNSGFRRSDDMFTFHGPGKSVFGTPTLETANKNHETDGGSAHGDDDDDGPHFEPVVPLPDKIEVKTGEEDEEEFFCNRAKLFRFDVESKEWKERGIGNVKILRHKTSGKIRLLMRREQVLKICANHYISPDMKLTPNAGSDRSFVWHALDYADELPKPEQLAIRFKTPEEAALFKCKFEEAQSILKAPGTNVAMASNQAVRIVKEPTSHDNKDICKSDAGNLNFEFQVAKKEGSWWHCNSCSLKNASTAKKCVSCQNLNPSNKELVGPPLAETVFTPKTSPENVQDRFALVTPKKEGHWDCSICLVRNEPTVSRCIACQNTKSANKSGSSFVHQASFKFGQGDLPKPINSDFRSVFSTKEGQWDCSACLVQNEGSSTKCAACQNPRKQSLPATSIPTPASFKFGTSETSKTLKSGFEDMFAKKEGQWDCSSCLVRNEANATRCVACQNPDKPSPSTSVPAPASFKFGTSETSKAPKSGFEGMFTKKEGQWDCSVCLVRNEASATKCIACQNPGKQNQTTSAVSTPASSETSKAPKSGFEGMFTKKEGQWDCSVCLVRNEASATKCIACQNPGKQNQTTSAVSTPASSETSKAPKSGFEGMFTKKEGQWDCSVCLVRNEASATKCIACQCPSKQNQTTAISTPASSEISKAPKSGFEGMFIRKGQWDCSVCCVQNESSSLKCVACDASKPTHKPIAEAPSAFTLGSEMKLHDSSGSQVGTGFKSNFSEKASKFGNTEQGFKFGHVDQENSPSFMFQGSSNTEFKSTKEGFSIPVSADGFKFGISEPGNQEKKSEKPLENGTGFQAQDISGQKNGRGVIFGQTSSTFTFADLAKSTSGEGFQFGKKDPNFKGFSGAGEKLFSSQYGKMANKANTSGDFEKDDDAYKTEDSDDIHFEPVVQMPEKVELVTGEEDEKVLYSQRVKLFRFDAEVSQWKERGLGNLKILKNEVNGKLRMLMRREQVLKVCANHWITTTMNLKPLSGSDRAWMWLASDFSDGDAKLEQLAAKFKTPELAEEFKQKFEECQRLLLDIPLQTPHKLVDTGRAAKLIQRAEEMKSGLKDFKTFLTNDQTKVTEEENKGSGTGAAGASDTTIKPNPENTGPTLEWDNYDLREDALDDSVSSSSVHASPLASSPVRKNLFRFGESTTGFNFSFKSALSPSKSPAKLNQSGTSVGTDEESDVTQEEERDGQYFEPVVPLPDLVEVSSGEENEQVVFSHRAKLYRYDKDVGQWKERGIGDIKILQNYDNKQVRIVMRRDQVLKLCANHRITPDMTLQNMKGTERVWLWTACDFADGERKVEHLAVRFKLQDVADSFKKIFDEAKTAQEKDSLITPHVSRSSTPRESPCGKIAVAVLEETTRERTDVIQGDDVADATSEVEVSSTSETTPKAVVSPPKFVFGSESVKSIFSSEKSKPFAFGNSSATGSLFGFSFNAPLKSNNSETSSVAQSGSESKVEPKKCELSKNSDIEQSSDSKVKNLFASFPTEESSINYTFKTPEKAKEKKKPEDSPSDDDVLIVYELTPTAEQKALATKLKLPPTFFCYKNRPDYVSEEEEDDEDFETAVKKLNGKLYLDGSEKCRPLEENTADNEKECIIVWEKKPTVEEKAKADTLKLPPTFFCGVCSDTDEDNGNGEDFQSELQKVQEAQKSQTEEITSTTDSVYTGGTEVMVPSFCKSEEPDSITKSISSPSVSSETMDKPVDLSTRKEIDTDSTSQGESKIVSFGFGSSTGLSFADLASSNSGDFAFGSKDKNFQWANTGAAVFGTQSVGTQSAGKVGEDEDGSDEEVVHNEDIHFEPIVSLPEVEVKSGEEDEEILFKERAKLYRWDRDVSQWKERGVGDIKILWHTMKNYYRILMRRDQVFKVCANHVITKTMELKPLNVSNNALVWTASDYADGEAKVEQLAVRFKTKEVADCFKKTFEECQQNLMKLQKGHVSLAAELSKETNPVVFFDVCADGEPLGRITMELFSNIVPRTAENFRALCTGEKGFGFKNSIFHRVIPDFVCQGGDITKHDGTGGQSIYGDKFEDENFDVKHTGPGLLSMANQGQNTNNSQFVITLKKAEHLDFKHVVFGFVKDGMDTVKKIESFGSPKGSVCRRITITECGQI
inactive: erlotinib 0.017 | [1] 0.014 | [2] -0.004 | [3] -0.011 | [4] -0.012 | [5] -0.004 | [6] -0.038 | [7] -0.001 | [8] -0.007 | IRAK-1-4 Inhibitor I -0.019 | ibrutinib 0.001 | [9] -0.01 | ralimetinib 0.018 | [10] -0.009 | [11] -0.01 | [12] 0.011 | [13] 0.007 | [14] 0 | [15] 0.018 | [16] -0.001

RALA (UniProt P11233)
inactive: erlotinib 0.007 | [1] -0.146 | [2] -0.035 | [3] -0.04 | [4] 0.031 | [5] -0.012 | [6] 0.003 | [7] -0.016 | [8] 0.002 | IRAK-1-4 Inhibitor I 0.04 | ibrutinib 0.009 | [9] -0.01 | ralimetinib 0.006 | [10] -0.05 | [11] 0.034 | [12] -0.002 | [13] -0.001 | [14] 0.057 | [15] -0.048 | [16] -0.023

RAP1GAP isoform 4 (UniProt P47736)
inactive: erlotinib 0.087 | [1] -0.028 | [2] -0.011 | [3] -0.018 | [4] -0.019 | [5] -0.012 | [6] -0.005 | [7] 0.02 | [8] 0.056 | IRAK-1-4 Inhibitor I 0.041 | ibrutinib -0.024 | [9] 0.018 | ralimetinib 0.068 | [10] -0.037 | [11] 0.051 | [12] 0.003 | [13] -0.008 | [14] 0.056 | [15] -0.009 | [16] -0.012

RAB8B (UniProt Q92930)
inactive: erlotinib 0.013 | [1] -0.042 | [2] 0.049 | [3] 0.113 | [4] 0.004 | [5] 0.034 | [6] 0.125 | [7] 0 | [8] -0.006 | IRAK-1-4 Inhibitor I 0.035 | ibrutinib -0.03 | [9] -0.018 | ralimetinib -0.035 | [10] -0.013 | [11] -0.003 | [12] 0.051 | [13] -0.001 | [14] 0.01 | [15] 0.099 | [16] -0.06

QTRT2 isoform 4 (UniProt Q9H974)
UniProt Q9H974, sequence (Q9H974 whole entry, looked up): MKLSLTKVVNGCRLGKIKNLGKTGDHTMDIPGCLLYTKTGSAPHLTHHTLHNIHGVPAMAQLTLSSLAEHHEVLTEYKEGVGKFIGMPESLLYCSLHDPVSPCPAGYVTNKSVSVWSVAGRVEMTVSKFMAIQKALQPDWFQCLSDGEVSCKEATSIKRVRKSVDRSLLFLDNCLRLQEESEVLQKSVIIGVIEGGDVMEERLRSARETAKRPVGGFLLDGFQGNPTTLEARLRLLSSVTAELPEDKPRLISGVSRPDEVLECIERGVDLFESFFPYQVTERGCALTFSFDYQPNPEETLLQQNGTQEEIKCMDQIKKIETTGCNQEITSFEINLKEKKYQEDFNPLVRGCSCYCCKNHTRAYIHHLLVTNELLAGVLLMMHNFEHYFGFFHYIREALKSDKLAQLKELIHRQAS
inactive: erlotinib -0.024 | [1] 0.082 | [2] -0.032 | [3] -0.019 | [4] -0.048 | [5] -0.009 | [6] -0.007 | [7] 0.007 | [8] 0.022 | IRAK-1-4 Inhibitor I 0.006 | ibrutinib 0.01 | [9] 0.002 | ralimetinib 0.014 | [10] -0.028 | [11] -0.014 | [12] -0.035 | [13] 0.006 | [14] -0.025 | [15] -0.003 | [16] -0.013

REEP6 (UniProt Q96HR9)
UniProt Q96HR9, sequence (Q96HR9 whole entry, looked up): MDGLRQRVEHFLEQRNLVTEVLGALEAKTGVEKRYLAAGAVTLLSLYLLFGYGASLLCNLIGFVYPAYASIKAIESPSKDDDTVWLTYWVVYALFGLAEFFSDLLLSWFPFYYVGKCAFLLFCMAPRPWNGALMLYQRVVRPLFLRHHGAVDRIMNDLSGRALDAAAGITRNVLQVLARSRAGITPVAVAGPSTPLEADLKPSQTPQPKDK
inactive: erlotinib -0.023 | [1] -0.026 | [2] 0.008 | [3] 0.077 | [4] -0.06 | [5] -0.029 | [6] -0.069 | [7] 0.021 | [8] -0.022 | IRAK-1-4 Inhibitor I -0.05 | ibrutinib -0.026 | [9] -0.026 | ralimetinib 0.018 | [10] -0.029 | [11] -0.067 | [12] -0.006 | [13] -0.066 | [14] 0.084 | [15] 0.055 | [16] 0.038

RASA3 (UniProt Q14644)
UniProt Q14644, sequence (Q14644 whole entry, looked up): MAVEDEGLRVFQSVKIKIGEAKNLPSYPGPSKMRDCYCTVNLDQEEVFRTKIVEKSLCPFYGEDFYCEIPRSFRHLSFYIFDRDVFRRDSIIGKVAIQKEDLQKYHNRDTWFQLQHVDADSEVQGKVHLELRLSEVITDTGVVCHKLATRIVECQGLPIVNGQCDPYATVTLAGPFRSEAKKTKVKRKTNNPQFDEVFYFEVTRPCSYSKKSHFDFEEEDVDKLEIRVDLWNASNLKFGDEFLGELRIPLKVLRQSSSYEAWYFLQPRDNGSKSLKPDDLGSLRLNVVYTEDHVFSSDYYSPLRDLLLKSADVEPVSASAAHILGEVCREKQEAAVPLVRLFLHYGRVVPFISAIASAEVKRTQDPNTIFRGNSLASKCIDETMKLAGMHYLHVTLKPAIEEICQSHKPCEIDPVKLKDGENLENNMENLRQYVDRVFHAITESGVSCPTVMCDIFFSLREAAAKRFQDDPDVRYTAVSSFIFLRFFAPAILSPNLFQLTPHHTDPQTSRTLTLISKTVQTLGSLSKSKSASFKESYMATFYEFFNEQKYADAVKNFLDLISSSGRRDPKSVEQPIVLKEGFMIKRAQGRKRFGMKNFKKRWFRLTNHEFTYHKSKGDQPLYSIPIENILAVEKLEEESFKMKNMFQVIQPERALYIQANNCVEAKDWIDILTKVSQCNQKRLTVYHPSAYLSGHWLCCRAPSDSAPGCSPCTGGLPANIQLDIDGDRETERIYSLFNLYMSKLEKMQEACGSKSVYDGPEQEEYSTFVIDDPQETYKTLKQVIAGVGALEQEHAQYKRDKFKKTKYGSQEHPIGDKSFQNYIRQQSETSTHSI
inactive: erlotinib 0.02 | [1] -0.089 | [2] 0.045 | [3] -0.001 | [4] 0.046 | [5] 0.021 | [6] 0.004 | [7] -0.043 | [8] -0.005 | IRAK-1-4 Inhibitor I 0.02 | ibrutinib 0 | [9] -0.031 | ralimetinib -0.012 | [10] -0.054 | [11] 0.02 | [12] -0.048 | [13] 0.031 | [14] -0.026 | [15] -0.018 | [16] -0.078

RAB27A (UniProt P51159)
inactive: erlotinib -0.045 | [1] 0.023 | [2] -0.014 | [3] 0.009 | [4] -0.009 | [5] -0.003 | [6] -0.025 | [7] -0.031 | [8] -0.015 | IRAK-1-4 Inhibitor I -0.049 | ibrutinib -0.011 | [9] -0.035 | ralimetinib 0.074 | [10] 0.033 | [11] -0.054 | [12] -0.044 | [13] 0.047 | [14] -0.057 | [15] 0.006 | [16] -0.026

RDH10 (UniProt Q8IZV5)
inactive: erlotinib 0.043 | [1] 0.001 | [2] -0.019 | [3] 0.087 | [4] -0.028 | [5] -0.022 | [6] -0.013 | [7] 0.024 | [8] -0.023 | IRAK-1-4 Inhibitor I 0.001 | ibrutinib 0.016 | [9] -0.015 | ralimetinib 0.04 | [10] -0.013 | [11] 0.03 | [12] -0.007 | [13] -0.033 | [14] -0.045 | [15] -0.034 | [16] -0.016

RAP1B (UniProt P61224)
inactive: erlotinib -0.017 | [1] -0.085 | [2] 0.024 | [3] 0.016 | [4] -0.031 | [5] 0.006 | [6] -0.014 | [7] -0.033 | [8] -0.004 | IRAK-1-4 Inhibitor I 0.014 | ibrutinib -0.024 | [9] -0.005 | ralimetinib 0.051 | [10] -0.03 | [11] -0.014 | [12] -0.01 | [13] 0.004 | [14] 0.008 | [15] -0.017 | [16] -0.008

RIC1 (UniProt Q4ADV7)
inactive: erlotinib 0 | [1] -0.239 | [2] -0.074 | [3] 0.025 | [4] -0.176 | [5] 0.044 | [6] 0.035 | [7] 0.038 | [8] 0.057 | IRAK-1-4 Inhibitor I 0.022 | ibrutinib -0.129 | [9] -0.052 | ralimetinib 0.046 | [10] -0.074 | [11] 0.038 | [12] -0.032 | [13] -0.065 | [14] 0.113 | [15] 0.027 | [16] -0.006

RALGAPB (UniProt Q86X10)
inactive: erlotinib 0.024 | [1] -0.047 | [2] 0.051 | [3] 0.018 | [4] 0 | [5] -0.038 | [6] -0.074 | [7] -0.008 | [8] 0.049 | IRAK-1-4 Inhibitor I 0.033 | ibrutinib 0.066 | [9] -0.002 | ralimetinib 0.033 | [10] -0.038 | [11] 0.003 | [12] -0.048 | [13] 0.029 | [14] 0.065 | [15] 0.032 | [16] 0.01

RABEPK (UniProt Q7Z6M1)
UniProt Q7Z6M1, sequence (Q7Z6M1 whole entry, looked up): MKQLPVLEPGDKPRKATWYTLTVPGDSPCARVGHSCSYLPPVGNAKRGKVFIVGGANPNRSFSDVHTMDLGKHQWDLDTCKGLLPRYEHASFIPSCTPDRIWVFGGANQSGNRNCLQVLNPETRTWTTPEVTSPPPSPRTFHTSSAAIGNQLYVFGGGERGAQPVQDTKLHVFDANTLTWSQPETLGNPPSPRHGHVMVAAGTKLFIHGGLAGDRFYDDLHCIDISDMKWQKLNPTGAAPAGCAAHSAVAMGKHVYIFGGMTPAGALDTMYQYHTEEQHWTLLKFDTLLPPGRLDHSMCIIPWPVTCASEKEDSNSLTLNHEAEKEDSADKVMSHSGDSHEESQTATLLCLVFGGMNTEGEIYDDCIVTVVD
inactive: erlotinib -0.01 | [1] 0.014 | [2] 0.012 | [3] 0.004 | [4] 0.032 | [5] 0.007 | [6] -0.024 | [7] -0.03 | [8] -0.032 | IRAK-1-4 Inhibitor I 0.014 | ibrutinib 0 | [9] -0.002 | ralimetinib 0.01 | [10] -0.006 | [11] 0.018 | [12] -0.009 | [13] -0.007 | [14] 0.008 | [15] 0.001 | [16] 0

S100A11 (UniProt P31949)
inactive: erlotinib 0.02 | [1] 0.034 | [2] 0.02 | [3] -0.008 | [4] -0.028 | [5] -0.009 | [6] -0.055 | [7] 0.071 | [8] 0.074 | IRAK-1-4 Inhibitor I -0.025 | ibrutinib -0.011 | [9] -0.049 | ralimetinib -0.009 | [10] -0.017 | [11] -0.02 | [12] -0.024 | [13] 0.003 | [14] 0.058 | [15] 0.028 | [16] 0.037

RBM8A (UniProt Q9Y5S9)
inactive: erlotinib -0.061 | [1] 0.035 | [2] -0.002 | [3] 0.069 | [4] -0.042 | [5] 0.029 | [6] 0.093 | [7] 0.086 | [8] -0.076 | IRAK-1-4 Inhibitor I -0.059 | ibrutinib -0.001 | [9] -0.016 | ralimetinib -0.011 | [10] 0.057 | [11] -0.038 | [12] -0.004 | [13] 0.066 | [14] -0.101 | [15] 0.035 | [16] 0.027

SCO2 (UniProt O43819)
inactive: erlotinib 0.055 | [1] -0.09 | [2] 0.057 | [3] 0.023 | [4] -0.017 | [5] 0.085 | [6] 0.035 | [7] 0.014 | [8] 0.041 | IRAK-1-4 Inhibitor I -0.015 | ibrutinib -0.021 | [9] -0.065 | ralimetinib -0.02 | [10] -0.142 | [11] 0 | [12] -0.258 | [13] -0.009 | [14] 0.017 | [15] 0.01 | [16] -0.117
